Results filed as inconclusive are left out. A call without a number means that no potency is given here. Unmarked numbers belong to inactive results. Calls of active or inactive are those of the source. The call rests on the fitted dose curve; in most records, active means well fitted inhibition curve with a large enough effect; inconclusive means small, poorly fitted or top-dose-only effect; inactive means no such curve, though single readings can be large or run the other way.
What was measured:
[1] = system: Zika virus NS2B-NS3 protease (unlinked complex); test: Primary screen GU Rhodamine qHTS for Zika virus inhibitors: Unlinked NS2B-NS3 protease assay (AID 1347159); further: nearly all actives have a fitted effect of over 60% in size
How it was run: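 Noncovalent NS2B hydrophilic domain–NS3 protease domain complex (25 nM) preincubated 15 min at room temperature with compounds (up to 114 microM) in 10 mM Tris-HCl pH 8.0, 0.01% Tween 20; 1.5 microM Rhodamine110 substrate added, fluorescence change over 15 min fitted to Hill equation.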

[2] = system: Zika virus NS2B-NS3 protease (linked construct); test: Primary screen NINDS Rhodamine qHTS for Zika virus inhibitors (AID 1347160); further: nearly all actives have a fitted effect of over 55% in size
How it was run: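 Purified linked NS2B-NS3 protease (NS2B hydrophilic domain joined to NS3 protease by flexible linker), 25 nM in 10 mM Tris-HCl pH 8.0, 0.01% Tween 20. Compounds titrated, 15 min preincubation at room temperature; 1.5 microM Rhodamine110 substrate, FITC fluorescence change over 15 min.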

| Compound | Potency [1] | Potency [2] | activity change, negative = inhibition [1] | activity change, negative = inhibition [2] |
| --- | --- | --- | --- | --- |
| C=CC(C)(C)c1[nH]c2cc3c(cc2c1CC1NC(=O)C2=CCCN2C1=O)C=CC(C)(C)O3 (stereo not given) | inactive | inactive | – | – |
| CCCOC(c1cc2nccc(C(=O)O)c2[nH]1)c1ccccc1Cl (stereo not given) | inactive | inactive | – | – |
| CC1(C)CCCC2(C)C1C(O)C=C(CO)C2(O)CO (stereo not given) | inactive | inactive | – | – |
| C=C1[C@@H]2CC[C@@H]3[C@@](CCC4C(C(=O)O)(C(=O)O)C[C@@H](O[C@@H]5O[C@H](CO)[C@@H](O)[C@H](O)[C@H]5OC(=O)CC(C)C)C[C@]43C)(C2)[C@H]1O (stereo not given in full) | inactive | inactive | – | – |
| CCOc1ccc(NC(=S)N2CCC(C(O)(c3ccccc3)c3ccccc3)CC2)cc1 | inactive | inactive | – | – |
| Nc1ncnc2c1ncn2CCNCCCCCO | inactive | inactive | – | – |
| C=C1C(OC2OCC(O)C(O)C2O)CC2C(C)(C)C(O)CCC2(C)C1CC/C(C)=C\CO (stereo not given) | inactive | inactive | – | – |
| COc1ccc([C@H]2CNC(=O)C2)cc1OC1CCCC1 | inactive | inactive | – | – |
| C[C@H]1O[C@@H](O[C@H]2CC[C@@]3(C)C(CC[C@]4(C)C3CC=C3C5CC(C)(C)CC[C@]5(C(=O)O)CC[C@]34C(=O)O)C2(C)C)[C@H](O)[C@@H](O)[C@@H]1O (stereo not given in full) | inactive | inactive | – | – |
| COc1cccc(-c2cc(NCc3ccc4c(c3)OCO4)nc(N)n2)c1 | inactive | inactive | – | – |
| CN(C)c1nc(NC2CCC(NC(=O)c3ccc(F)c(F)c3)CC2)nc2ccccc12 (stereo not given) | inactive | inactive | – | – |
| C=C1C(=O)OC2C1C(O)CC1(C)C(O)CCC(C=O)C21 (stereo not given) | inactive | inactive | – | – |
| O=C(NCc1ccc(S(=O)(=O)c2cc(F)cc(F)c2)cc1)c1ccc2nccn2c1 | inactive | inactive | – | – |
| Cc1oc2ccccc2c1CNC(=O)NCc1cccs1 | inactive | inactive | – | – |
| O=C(CCCCN1CCOCC1)Nc1ccc(-c2cccnc2)cc1 | inactive | inactive | – | – |
| CC(C)(C)NCCCNC(=O)c1cccc(Br)c1 | inactive | inactive | – | – |
| C[C@@H]1O[C@@H](O[C@H]2[C@H](OC(=O)[C@]34CCC(C)(C)C[C@H]3C3=CCC5[C@@]6(C)C[C@H](O)[C@H](O[C@@H]7O[C@H](CO)[C@@H](O[C@H]8OC[C@](O)(CO)[C@H]8O)[C@H](O)[C@H]7O)[C@@](C)(CO)C6[C@H](O)C[C@@]5(C)[C@]3(C)C[C@H]4O)OC[C@H](O)[C@@H]2O)[C@H](O)[C@H](O)[C@H]1O[C@@H]1OC[C@@H](O)[C@H](O[C@@H]2OC[C@](O)(CO)[C@H]2O)[C@H]1O (stereo not given in full) | – | – | 20.8% [at 19.1 µM] | 33.3% [at 10.7 µM] |
| Cc1cc(O)cc(O[C@@H]2O[C@H](CO)[C@@H](O)[C@H](O)[C@H]2O)c1 | inactive | inactive | – | – |
| CC(O)/C=C/C1(O)C2(C)COC1(C)CC(O)C2 (stereo not given) | inactive | inactive | – | – |
| C/C=C1\[C@H](O[C@@H]2O[C@H](CO)[C@@H](O)[C@H](O)[C@H]2O)OC=C2C(=O)OCCc3ccc(O)c(c3)Oc3ccc(cc3)CCOC(=O)C[C@H]21 | inactive | inactive | – | – |
| C[C@@H]1CCC2C(C)(C)[C@H](O)CC[C@]2(C)[C@@]12Cc1c(O)cc3c(c1O2)CNC3=O (stereo not given in full) | inactive | inactive | – | – |
| N#Cc1ccc(-c2cnc3[nH]cc(NC(=O)c4cccnc4)c3c2)cc1 | inactive | inactive | – | – |
| CC(C)(C)NC(=O)[C@@H](c1cccnc1)N(C(=O)c1ccco1)c1ccc(C(C)(C)C)cc1 | inactive | inactive | – | – |

| Compound | Potency [1] | Potency [2] | activity change, negative = inhibition [1] | activity change, negative = inhibition [2] |
| --- | --- | --- | --- | --- |
| C=C1C(=O)O[C@@H]2C[C@H](C)[C@@]3(O)C=C(C(C)=O)[C@]4(CC3C[C@H]12)C(=O)O[C@H]1C[C@@H](C)C(CCC(C)=O)=CC[C@H]14 (stereo not given in full) | inactive | inactive | – | – |
| COc1ccc(N(C)c2nc(C)nc3ccccc23)cc1 | inactive | inactive | – | – |
| CC(CO)C1CCC2(C)CC3C(CO)CC(O)C3C(C)(O)C/C=C/12 (stereo not given) | inactive | inactive | – | – |
| CN(C)CCn1cc(S(=O)(=O)c2cccc(F)c2)c2cccnc21 | inactive | inactive | – | – |
| C[C@@H]1O[C@@H](O[C@H]2[C@H](O[C@H]3CC[C@@]4(C)C(CC[C@]5(C)C4CC=C4[C@@H]6CC(C)(C)CC[C@]6(C(=O)O[C@@H]6OC[C@H](O)[C@H](O)[C@H]6O[C@@H]6O[C@@H](C)[C@H](O[C@@H]7O[C@H](CO)[C@@H](O)[C@H](O)[C@H]7O)[C@H](O)[C@H]6O)[C@H](O)C[C@]45C)C3(C)C)O[C@H](CO)[C@@H](O[C@@H]3OC[C@@H](O)[C@H](O)[C@H]3O)[C@@H]2O)[C@H](O)[C@H](O)[C@H]1O (stereo not given in full) | – | – | -6.95% [at 19.1 µM] | -3.53% [at 10.7 µM] |
| C/C(=C\CC[C@@H](C)[C@H]1CC(O)[C@@]2(C)C3CC[C@H]4C(C)(C)[C@@H](OC5OCC(O)C(O)C5OC5OC(CO)C(O)C(O)C5O)CC[C@@]45C[C@@]35CC(O)[C@]12C)C(=O)O (stereo not given in full) | inactive | inactive | – | – |
| Cn1cncc1C(N)(c1ccc(Cl)cc1)c1ccc2c(c1)c(-c1cccc(Cl)c1)cc(=O)n2C (stereo not given) | inactive | inactive | – | – |
| CSc1ccc(C(=O)N[C@@H]2CCCC[C@@H]2NC(=O)CNC(=O)c2cc(C(F)(F)F)ccc2NC(=O)NC(C)C)cc1 | inactive | inactive | – | – |
| CCc1ccc(Cc2ccc3c(c2)[C@]2(OC3)O[C@H](CO)[C@@H](O)[C@H](O)[C@H]2O)cc1 | inactive | inactive | – | – |
| C/C=C(\C)C(=O)OCC1OC(OC2OC(COC(=O)/C(C)=C/C)C(OC3OC(CO)C(OC(=O)/C(C)=C/C)C(OC(=O)/C(C)=C/C)C3O)C(O)C2O)C(O)C(O)C1OC1OC(CO)C(OC(=O)/C(C)=C/C)C(OC(=O)/C(C)=C/C)C1O (stereo not given) | inactive | inactive | – | – |
| CC(C)C1=CC2C(CC[C@]2(C)O)[C@](C)(O)CC1 (stereo not given in full) | inactive | inactive | – | – |
| Cc1ccc(-c2ccc3ncc4c(c3n2)n(C2CCN(C(=O)[C@H](C)O)CC2)c(=O)n4C)cn1 | inactive | inactive | – | – |
| CC1(C)CC[C@]2(C(=O)O[C@@H]3O[C@H](CO)[C@@H](O)[C@H](O)[C@H]3O)CC[C@]3(C)C(=CCC4[C@@]5(C)CC[C@H](O[C@@H]6O[C@H](C(=O)O)[C@@H](O)[C@H](O[C@@H]7O[C@H](CO)[C@H](O)[C@H](O)[C@H]7O)[C@H]6O)C(C)(C)C5CC[C@]43C)C2C1 (stereo not given in full) | inactive | inactive | – | – |
| CC(C)=CCC/C(C)=C/CC/C(C)=C/COC1OC(COC2OCC(OC3OCC(O)C(O)C3O)C(O)C2O)C(O)C(OC2OC(C)C(OC3OC(C)C(OC4OCC(OC5OC(C)C(O)C(O)C5O)C(O)C4O)C(O)C3O)C(O)C2O)C1O (stereo not given) | – | – | 15.4% [at 19.1 µM] | -0.102% [at 10.7 µM] |
| C/C=C1\[C@H](O[C@@H]2O[C@H](CO)[C@@H](O)[C@H](O)[C@H]2O)OC=C(C(=O)OC)[C@H]1CC(=O)O | inactive | inactive | – | – |
| CC(Oc1cc(-n2cnc3ccc(CN4CCN(C)CC4)cc32)sc1C(N)=O)c1ccccc1C(F)(F)F (stereo not given) | inactive | inactive | – | – |
| COC1CC(OC2CCC3(C)C(=CCC4C3C(OC(C)=O)C(OC(=O)/C=C/c3ccccc3)C3(C)C(C(C)O)CCC43O)C2)OC(C)C1OC1CC(OC)C(OC2OC(C)C(OC3OC(CO)C(O)C(O)C3O)C(OC)C2O)C(C)O1 (stereo not given) | – | – | 0.295% [at 19.1 µM] | 23.5% [at 10.7 µM] |
| COc1ccc(CC2NCCc3c2[nH]c2ccc(C)cc32)cc1OC (stereo not given) | inactive | inactive | – | – |
| Cn1nnc(-c2ccc(-c3ccc(N4C[C@H](CO)OC4=O)cc3F)cn2)n1 | inactive | inactive | – | – |
| COc1cc(N2CCC(N3CCN(C)CC3)CC2)ccc1Nc1ncc(Cl)c(-c2c[nH]c3ccccc23)n1 | inactive | inactive | – | – |
| C[C@@H]1O[C@@H](O[C@H]2[C@@H]3C=CO[C@@H](O[C@@H]4O[C@H](CO)[C@@H](O)[C@H](O)[C@H]4O)[C@@H]3[C@@]3(CO)O[C@@H]23)[C@H](OC(=O)/C=C/c2ccc(O)c(O)c2)[C@H](O)[C@H]1O | inactive | inactive | – | – |
| CC(=O)OC1CC2(C)C3=CCC4(C)C5C(O)C(O)C(C(C)C)C5(C)CCC4(C)C3CCC2C(C)(C)C1OC1OC(CO)C(O)C(O)C1O (stereo not given) | inactive | inactive | – | – |

— PubChem BioAssay (NCATS)
